Our source for the growth inhibition values is PubChem BioAssay (NCI).

Assay [1] in a line: NCI Yeast Anticancer Drug Screen. Data for the rad50 strain (AID 155).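 Further: 0% = growth of vehicle-only cultures of the same strain.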 To be noted: S. cerevisiae rad50 strain growth inhibition, stronger effect = higher value. The method in brief: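 Cells are treated with compound, grown, and their growth is then scored against vehicle-only cultures of the same repair-deficient yeast strain.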
A short description of assay [2]: NCI Yeast Anticancer Drug Screen. Data for the mec2-1 strain (AID 157). To be noted: S. cerevisiae mec2-1 strain, stronger effect = higher value. The method in brief:
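Test agents were screened against the mec2-1 yeast strain, with defined DNA repair or cell cycle alteration. Growth was scored as inhibition against vehicle-only controls.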

Assay [3] is described as follows: NCI Yeast Anticancer Drug Screen. Data for the sgs1 mgt1 strain (AID 161).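 Further: 0% = growth of cultures given vehicle only.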 As to conditions: S. cerevisiae sgs1 mgt1 strain, stronger effect = higher value. The method in brief:
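Read-out: growth inhibition vs vehicle controls. Cells: mutant yeast strain deficient in DNA damage repair.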

A short description of assay [4]: NCI Yeast Anticancer Drug Screen. Data for the cln2 rad14 strain (AID 165).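 Further: 0% = growth equal to vehicle treated cultures.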 To be noted: S. cerevisiae cln2 rad14 strain, stronger effect = higher value. A digest of the protocol: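 Growth of compound-exposed yeast (cln2 rad14 genotype) measured and expressed as inhibition relative to vehicle.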
Assay [5] can be described thus: NCI Yeast Anticancer Drug Screen. Data for the bub3 strain (AID 167). As to conditions: S. cerevisiae bub3 mutant strain, stronger effect = higher value. The method in brief: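 Part of a panel of yeast mutants defective in DNA damage repair or cell cycle regulation. Each strain is grown with compound, and inhibition is calculated relative to solvent-treated cultures.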
Assay [6] is described as follows: NCI Yeast Anticancer Drug Screen. Data for the mlh1 rad18 strain (AID 175). To be noted: S. cerevisiae mlh1 rad18 strain growth inhibition, stronger effect = higher value. A digest of the protocol: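 In this whole-cell yeast screen, a strain with altered DNA damage repair is challenged with compound, and its growth is measured against matched vehicle-treated controls.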
Setting [7] is: at 5.0 µM (retest, dose inferred, filed as 0.5).
Where [8] appears, read: at 50.0 µM (retest, dose inferred, filed as 5.0).

About 79,000 compounds went through this panel and 15% of them were active in at least one assay; those are over-represented in the sample as a whole. Unmarked numbers belong to inactive results. Activity calls are given as the source filed them. No stated cut-off is given here; in the data, active means growth inhibition above about 70%; inactive means the rest.

As to `COc1ccc2c(N3CCN(C(=O)C(Cl)(Cl)Cl)CC3)cc(C)nc2c1`, the growth inhibition is 2% in assay [1] (setting [7]); 4% in assay [1] (setting [8]); 2.05% in assay [1] (at 50.0 µM); 1% in assay [2] (setting [7]); 0% in assay [2] (setting [8]); 0.2% in assay [2] (at 50.0 µM). Besides, the growth inhibition in assay [3] (setting [7]) was 1%; in assay [3] (setting [8]) it was 0%; in assay [3] (at 50.0 µM), -24.6%; in assay [4] (setting [7]) it was 0%; in assay [4] (setting [8]), 0%; in assay [4] (at 50.0 µM) it was -2.9%. For the same compound, the growth inhibition was 0% in assay [5] (setting [7]); 7% in assay [5] (setting [8]); -0.5% in assay [5] (at 50.0 µM); 3% in assay [6] (setting [7]); 4% in assay [6] (setting [8]); 2.75% in assay [6] (at 50.0 µM).

Take `CCOC(=O)N/N=C/c1ccc([N+](=O)[O-])o1`: the growth inhibition in assay [1] (setting [7]) was 11%; in assay [1] (setting [8]), 61%; in assay [1] (at 50.0 µM), 89.9% (active); in assay [2] (setting [7]), 2%; in assay [2] (setting [8]), 35%; in assay [2] (at 50.0 µM), 81.8% (active). Also, the growth inhibition in assay [3] (setting [7]) was 3%; in assay [3] (setting [8]) it was 62%; in assay [3] (at 50.0 µM) it was 92.2% (active); in assay [4] (setting [7]) it was 1%; in assay [4] (setting [8]) it was 19%; in assay [4] (at 50.0 µM) it was 52%. Moreover, the growth inhibition in assay [5] (setting [7]) is 17%; in assay [5] (setting [8]), 77% (active); in assay [5] (at 50.0 µM), 82.1% (active); in assay [6] (setting [7]) it was 17%; in assay [6] (setting [8]), 78% (active); in assay [6] (at 50.0 µM), 94% (active).

Turning to `Oc1cc(Cl)cc2c1-c1ccc(Cl)cc1C2O` (stereo not given), the growth inhibition was 9% in assay [1] (setting [7]); 97% (active) in assay [1] (setting [8]); 95.2% (active) in assay [1] (at 50.0 µM); 6% in assay [2] (setting [7]); 98% (active) in assay [2] (setting [8]); 91.2% (active) in assay [2] (at 50.0 µM). Further, the growth inhibition is -4% in assay [3] (setting [7]); 97% (active) in assay [3] (setting [8]); 96.3% (active) in assay [3] (at 50.0 µM); 28% in assay [4] (setting [7]); 97% (active) in assay [4] (setting [8]); 81.8% (active) in assay [4] (at 50.0 µM). The growth inhibition is 31% in assay [5] (setting [7]); 97% (active) in assay [5] (setting [8]); 93.8% (active) in assay [5] (at 50.0 µM); 20% in assay [6] (setting [7]); 98% (active) in assay [6] (setting [8]); 95.5% (active) in assay [6] (at 50.0 µM).

Take `Cc1cc(C2c3ccccc3-c3ccccc32)cc(C)c1O`: the growth inhibition in assay [1] (setting [7]) was 9%; in assay [1] (setting [8]) it was 7%; in assay [1] (at 50.0 µM) it was 98.3% (active); in assay [2] (setting [7]) it was 4%; in assay [2] (setting [8]), 5%; in assay [2] (at 50.0 µM), 98.6% (active). Moreover, the growth inhibition is 4% in assay [3] (setting [7]); 8% in assay [3] (setting [8]); 98.8% (active) in assay [3] (at 50.0 µM); -1% in assay [4] (setting [7]); -9% in assay [4] (setting [8]); 97.3% (active) in assay [4] (at 50.0 µM). Further, the growth inhibition in assay [5] (setting [7]) is -1%; in assay [5] (setting [8]), 8%; in assay [5] (at 50.0 µM) it was 97.2% (active); in assay [6] (setting [7]), 7%; in assay [6] (setting [8]), 18%; in assay [6] (at 50.0 µM) it was 98.5% (active).

On to `CCCCCCCCCCCCCCNC(=O)CCC(NC(=O)c1ccc(N(C)Cc2cnc3nc(N)nc(N)c3n2)cc1)C(=O)NCCCCCCCCCCCCCC` (stereo not given), for which the growth inhibition in assay [1] (setting [7]) was 28%; in assay [1] (setting [8]), 94% (active); in assay [1] (at 50.0 µM), 64.9%; in assay [2] (setting [7]) it was 22%; in assay [2] (setting [8]) it was 96% (active); in assay [2] (at 50.0 µM), 84.7% (active). For the same compound, the growth inhibition was 19% in assay [3] (setting [7]); 93% (active) in assay [3] (setting [8]); 86.3% (active) in assay [3] (at 50.0 µM); 3% in assay [4] (setting [7]); 77% (active) in assay [4] (setting [8]); 45.1% in assay [4] (at 50.0 µM). For the same compound, the growth inhibition was 24% in assay [5] (setting [7]); 93% (active) in assay [5] (setting [8]); 68.7% in assay [5] (at 50.0 µM); 24% in assay [6] (setting [7]); 91% (active) in assay [6] (setting [8]); 20.8% in assay [6] (at 50.0 µM).

As to `COc1ccc(/C=C/c2ccc3ccccc3n2)cc1OC`, the growth inhibition in assay [1] (setting [7]) is 3%; in assay [1] (setting [8]) it was 97% (active); in assay [1] (at 50.0 µM), 93.8% (active); in assay [2] (setting [7]), 8%; in assay [2] (setting [8]) it was 98% (active); in assay [2] (at 50.0 µM) it was 97% (active). Moreover, the growth inhibition was 3% in assay [3] (setting [7]); 93% (active) in assay [3] (setting [8]); 97.5% (active) in assay [3] (at 50.0 µM); 1% in assay [4] (setting [7]); 96% (active) in assay [4] (setting [8]); 83.6% (active) in assay [4] (at 50.0 µM). Further, the growth inhibition in assay [5] (setting [7]) is 10%; in assay [5] (setting [8]), 98% (active); in assay [5] (at 50.0 µM) it was 95.3% (active); in assay [6] (setting [7]), -1%; in assay [6] (setting [8]), 97% (active); in assay [6] (at 50.0 µM), 95.7% (active).

As to `COC(=O)c1cc(-c2ccc(C)cc2)c2c(=O)n(-c3ccccc3)[nH]c2n1`, the growth inhibition is 8% in assay [1] (setting [7]); 75% (active) in assay [1] (setting [8]); 72.9% (active) in assay [1] (at 50.0 µM); 5% in assay [2] (setting [7]); 71% (active) in assay [2] (setting [8]); 94.9% (active) in assay [2] (at 50.0 µM). Also, the growth inhibition in assay [3] (setting [7]) is -7%; in assay [3] (setting [8]) it was 51%; in assay [3] (at 50.0 µM), 51.1%; in assay [4] (setting [7]), 11%; in assay [4] (setting [8]), 87% (active); in assay [4] (at 50.0 µM) it was 94.8% (active). The growth inhibition in assay [5] (setting [7]) is 4%; in assay [5] (setting [8]), 69%; in assay [5] (at 50.0 µM), 92.8% (active); in assay [6] (setting [7]), -3%; in assay [6] (setting [8]) it was 85% (active); in assay [6] (at 50.0 µM) it was 85.9% (active).

Regarding `C=C1CC(C)(C)C(c2ccccc2)OC1=O` (stereo not given), the growth inhibition in assay [1] (setting [7]) is 1%; in assay [1] (setting [8]), 60%; in assay [1] (at 50.0 µM), 53%; in assay [2] (setting [7]), 7%; in assay [2] (setting [8]), 80% (active); in assay [2] (at 50.0 µM) it was 31.7%. The growth inhibition was 8% in assay [3] (setting [7]); 98% (active) in assay [3] (setting [8]); 97.1% (active) in assay [3] (at 50.0 µM); -4% in assay [4] (setting [7]); 25% in assay [4] (setting [8]); 5.55% in assay [4] (at 50.0 µM). In addition, the growth inhibition in assay [5] (setting [7]) was -7%; in assay [5] (setting [8]) it was 80% (active); in assay [5] (at 50.0 µM) it was 73.5% (active); in assay [6] (setting [7]), 13%; in assay [6] (setting [8]), 87% (active); in assay [6] (at 50.0 µM), 77.8% (active).

As for `COc1ccc([N+](=O)[O-])cc1Nc1c2ccccc2nc2ccccc12`, the growth inhibition in assay [1] (setting [7]) is 6%; in assay [1] (setting [8]) it was 69%; in assay [1] (at 50.0 µM) it was 80.8% (active); in assay [2] (setting [7]), 17%; in assay [2] (setting [8]), 70% (active); in assay [2] (at 50.0 µM), 64.2%. For the same compound, the growth inhibition in assay [3] (setting [7]) was 0%; in assay [3] (setting [8]) it was 58%; in assay [3] (at 50.0 µM), 49%; in assay [4] (setting [7]) it was -2%; in assay [4] (setting [8]) it was -16%; in assay [4] (at 50.0 µM) it was 37.5%. The growth inhibition in assay [5] (setting [7]) was -1%; in assay [5] (setting [8]), 49%; in assay [5] (at 50.0 µM) it was 46.5%; in assay [6] (setting [7]) it was 1%; in assay [6] (setting [8]) it was 6%; in assay [6] (at 50.0 µM), 41%.

`OC(CC(CC(O)(C(F)(F)F)C(F)(F)F)=NN=C(CC(O)(C(F)(F)F)C(F)(F)F)CC(O)(C(F)(F)F)C(F)(F)F)(C(F)(F)F)C(F)(F)F`: the growth inhibition in assay [1] (setting [7]) is 41%; in assay [1] (setting [8]), 73% (active); in assay [1] (at 50.0 µM) it was 83.7% (active); in assay [2] (setting [7]), 31%; in assay [2] (setting [8]), 92% (active); in assay [2] (at 50.0 µM) it was 84.3% (active). In addition, the growth inhibition in assay [3] (setting [7]) was 32%; in assay [3] (setting [8]), 88% (active); in assay [3] (at 50.0 µM), 78.5% (active); in assay [4] (setting [7]) it was 35%; in assay [4] (setting [8]) it was 72% (active); in assay [4] (at 50.0 µM), 72% (active). In addition, the growth inhibition in assay [5] (setting [7]) is 37%; in assay [5] (setting [8]), 81% (active); in assay [5] (at 50.0 µM), 82.7% (active); in assay [6] (setting [7]), 46%; in assay [6] (setting [8]), 93% (active); in assay [6] (at 50.0 µM), 67.6%.
